Structures are written as SMILES. This is part of a sample that, as a whole, favours compounds with a hit. Of some 83,000 tested, about 20% had one in any assay.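 For each line, cells grew in 96-well plates with the test compound present at a single concentration for 48 hours.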 Unmarked numbers belong to inactive results. Activity calls are given as the source filed them. Rule for the calls: active = growth percent below 10; inactive = the rest.

Among the test systems are SK-MEL-2 melanoma; EKVX NSCLC; SN12C renal; UO-31 renal; TK-10 renal; ACHN renal; CAKI-1 renal; A498 renal; CCRF-CEM leukemia; MOLT-4 leukemia; OVCAR-8 ovarian; OVCAR-5 ovarian; OVCAR-4 ovarian; SK-OV-3 ovarian; OVCAR-3 ovarian; HS 578T breast; NCI/ADR-RES ovarian; RPMI-8226 leukemia; IGROV1 ovarian; SR leukemia.
What all share (experiment): NCI-60 one-dose screen, 48 h (100 = growth as untreated, 0 = no growth, -100 = all killed)
What all share (conditions): 10 µM unless noted

With `COC(=O)CCC/C=C\C[C@H]1C=CC(=O)/C1=C/C[C@@H](O)CCc1cccc(C(F)(F)F)c1`, the growth was -5.48% (active) with SK-MEL-2 melanoma; 6.52% (active) with EKVX NSCLC; -36% (active) with SN12C renal; -92.5% (active) with UO-31 renal; -3.59% (active) with TK-10 renal; -87.2% (active) in the assay on ACHN renal. For the same molecule, the growth in the assay on CAKI-1 renal is 12.6%; in the assay on A498 renal it was -26.7% (active); in the assay with CCRF-CEM leukemia, -6% (active); with MOLT-4 leukemia, -14.2% (active); with OVCAR-8 ovarian, 8.44% (active); in the assay on OVCAR-5 ovarian, -26.6% (active). Further, the growth with OVCAR-4 ovarian was 20%; in the assay with SK-OV-3 ovarian, 24.6%; with OVCAR-3 ovarian, -62.5% (active); in the assay on HS 578T breast, 32.3%; in the assay with NCI/ADR-RES ovarian, 9.64% (active).
Regarding `O=C(O)C(c1ccccc1)N1C(=O)CSC1=S` (centres undefined), the growth in the assay on SK-MEL-2 melanoma was 102%; in the assay with EKVX NSCLC it was 98%; in the assay on SN12C renal, 97%; in the assay with UO-31 renal, 94.3%; in the assay on TK-10 renal, 95.7%; in the assay with ACHN renal it was 102%. Further, the growth in the assay with CAKI-1 renal is 89.3%; in the assay with CCRF-CEM leukemia, 105%; in the assay with MOLT-4 leukemia, 99.9%; with RPMI-8226 leukemia it was 114%; in the assay with OVCAR-8 ovarian it was 101%; in the assay on OVCAR-5 ovarian it was 101%. Moreover, the growth is 109% with OVCAR-4 ovarian; 101% in the assay with SK-OV-3 ovarian; 107% in the assay with IGROV1 ovarian; 100% in the assay with HS 578T breast; 106% in the assay on NCI/ADR-RES ovarian.
For the molecule `CCOC(=O)c1cn2ncnc(Oc3ccc(NC(=O)NCCN(CC)CC)c(Cl)c3)c2c1C`, the growth in the assay on SK-MEL-2 melanoma is 112%; in the assay with EKVX NSCLC it was 77.2%; in the assay on SN12C renal, 68.3%; with UO-31 renal, 57%; in the assay with TK-10 renal, 110%; in the assay on ACHN renal, 88.2%. The growth in the assay with CAKI-1 renal is 68.8%; in the assay with A498 renal, 90.3%; in the assay with CCRF-CEM leukemia it was 35.5%; with MOLT-4 leukemia it was 49.2%; in the assay with OVCAR-8 ovarian, 81%; in the assay with OVCAR-5 ovarian, 80.8%. Besides, the growth was 90.3% in the assay with OVCAR-4 ovarian; 92.1% with SK-OV-3 ovarian; 87.3% in the assay on IGROV1 ovarian; 68.6% in the assay with OVCAR-3 ovarian; 77.7% in the assay on HS 578T breast; 77.6% with NCI/ADR-RES ovarian.
In the case of `CCCCCCCNC(=O)CCCNc1ncnc2c1ncn2-c1cccc(C(C)O)c1` (centres undefined), the growth with SK-MEL-2 melanoma is 105%; with EKVX NSCLC, 76.4%; in the assay with SN12C renal it was 91.4%; in the assay with UO-31 renal, 83.6%; with TK-10 renal, 97.5%; with ACHN renal, 89.6%. The growth is 90.2% with CAKI-1 renal; 18.4% with CCRF-CEM leukemia; 78.2% with MOLT-4 leukemia; 84.2% in the assay with SR leukemia; 91.1% with OVCAR-8 ovarian; 88.2% in the assay on OVCAR-5 ovarian. Moreover, the growth was 84.8% in the assay on OVCAR-4 ovarian; 104% with SK-OV-3 ovarian; 87.1% in the assay with OVCAR-3 ovarian; 97.4% in the assay on HS 578T breast; 95.8% in the assay with NCI/ADR-RES ovarian.
Regarding `COc1cc(OCc2cccc(-c3ccc(C(O)c4nccs4)cc3)c2C)cc(OC)c1CNCCNC(C)=O` (centres undefined), the growth in the assay with SK-MEL-2 melanoma is 122%; in the assay on EKVX NSCLC it was 97%; in the assay on SN12C renal, 98.1%; with UO-31 renal, 89%; with TK-10 renal, 98.9%; in the assay with ACHN renal, 101%. Also, the growth is 93.7% in the assay on CAKI-1 renal; 91.9% in the assay on CCRF-CEM leukemia; 94.9% with MOLT-4 leukemia; 85.9% with SR leukemia; 96.1% with OVCAR-8 ovarian; 98.5% in the assay with OVCAR-5 ovarian. For the same molecule, the growth in the assay with OVCAR-4 ovarian is 91.8%; in the assay on SK-OV-3 ovarian it was 113%; in the assay on IGROV1 ovarian, 103%; with OVCAR-3 ovarian, 109%; in the assay with HS 578T breast, 105%; with NCI/ADR-RES ovarian it was 101%.
As for `COc1ccc(/C=N/Nc2cc(=O)[nH]c3ccc(C)cc23)cc1`, the growth in the assay with SK-MEL-2 melanoma is 81.7%; with EKVX NSCLC, 82%; in the assay with SN12C renal, 88.3%; in the assay with UO-31 renal it was 75.7%; in the assay with TK-10 renal, 116%; in the assay with ACHN renal it was 92.2%. Moreover, the growth in the assay with CAKI-1 renal is 93.1%; in the assay on CCRF-CEM leukemia, 88%; in the assay on MOLT-4 leukemia it was 79%; in the assay on RPMI-8226 leukemia it was 81.6%; with OVCAR-8 ovarian, 95.6%; in the assay with OVCAR-5 ovarian it was 98%. The growth is 109% in the assay with OVCAR-4 ovarian; 87.6% in the assay on SK-OV-3 ovarian; 98.4% with IGROV1 ovarian; 88.3% in the assay with HS 578T breast; 94.9% with NCI/ADR-RES ovarian.

Source of the values: PubChem BioAssay (NCI).
